Hits are enriched below; roughly 5% of the tested compounds scored in any of these assays.
SENP8 block-1 = blocks human SENP8 cleavage of Nedd8 substrate; Q96LD8; recombinant SENP8, Nedd8 substrate fluorescence; inhibition, % at 20 µM; 0.64% of 360,000 active; AID 602440; in the data active = inhibition mostly above about 40%, no sharp cut-off; inactive = mostly below about 27%
Target sequence (Q96LD8 whole entry, looked up): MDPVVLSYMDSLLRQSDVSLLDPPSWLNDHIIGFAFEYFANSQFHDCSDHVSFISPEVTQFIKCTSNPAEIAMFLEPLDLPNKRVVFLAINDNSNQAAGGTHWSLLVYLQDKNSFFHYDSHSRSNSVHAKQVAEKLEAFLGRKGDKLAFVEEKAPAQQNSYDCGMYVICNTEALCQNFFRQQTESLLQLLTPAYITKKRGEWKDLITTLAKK
SENP8 block-2 = blocks the human protease SENP8; 1.2% of 330,000 active; Q96LD8; inhibition, % at 10 µM; purified SENP8, Z-RLRGG-aminoluciferin cleavage, luminescence; in the data active = inhibition above about 50%
SENP7 inh = inhibitors of human SENP7 protease; Q9BQF6; recombinant SENP7, Z-RLRGG-aminoluciferin luminescence, 40 min; inhibition, % at 5 µM; 1.5% of 330,000 active; AID 434973;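 active = inhibition above about 50% at the single test dose, limit read from the data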
Target sequence (Q9BQF6 706-1050 limits assumed): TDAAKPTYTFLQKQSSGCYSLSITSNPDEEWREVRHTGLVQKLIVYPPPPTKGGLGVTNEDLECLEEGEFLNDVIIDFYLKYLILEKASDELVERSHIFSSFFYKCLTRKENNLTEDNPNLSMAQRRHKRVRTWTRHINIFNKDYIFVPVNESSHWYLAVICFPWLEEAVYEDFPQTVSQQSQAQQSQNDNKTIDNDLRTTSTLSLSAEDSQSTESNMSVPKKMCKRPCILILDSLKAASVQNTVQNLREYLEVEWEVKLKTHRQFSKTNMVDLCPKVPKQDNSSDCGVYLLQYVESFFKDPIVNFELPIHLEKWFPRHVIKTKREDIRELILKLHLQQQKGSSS
SENP6 inh = blocks the human protease SENP6 | Recombinant SENP6 catalytic domain, aminoluciferin luminescence | 1.8% of 330,000 active | Q9GZR1 | inhibition, % at 10 µM;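 active = inhibition above about 50% at the single tested dose, limit read from the data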
AHR act = human AHR activation. P35869. AHR-responsive luciferase reporter cells, luminescence. activation, % at 5 µM. 2.5% of 320,000 active. AID 2796; in the data active = activation above about 47%
EBI2 antag = EBI2 (human) antagonism | P32249 | EBI2 beta-arrestin recruitment, luminescence, 7a,25-OHC stimulated | inhibition, % at 5 µM | 0.81% of 360,000 active | AID 651636; in the data active = inhibition above about 38%;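 also: enzyme fragment complementation signal reports receptor beta-arrestin coupling in cells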
EBI2 conf = confirmation of human EBI2 receptor antagonists; shares compounds with EBI2 antag; EBI2 beta-arrestin luminescence, 7a,25-OHC antagonism; inhibition, % at 5 µM; 29% of 2,400 active; AID 651997;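 active = inhibition of at least 50%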
EBI2 ag = EBI2 agonism counter-screen. shares compounds with EBI2 antag. EBI2-expressing cells, agonist mode, luminescence, 60 min; 0% vehicle, 100% 7α,25-dihydroxycholesterol control. activation, % at 5 µM. 2,400 tested, under 10 active. AID 652000;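 active = activation of at least 50%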
bGal counter = inhibits E. coli beta-galactosidase, counter-screen for EBI2 antagonists; 1% of 2,400 active; inhibition, % at 5 µM; purified beta-galactosidase, luminescent Galacton Star, 15 min; shares compounds with EBI2 antag;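 active = replicate-average signal at least 3 plate SD below neutral wells, shown as high inhibition, flagging enzyme-inhibiting false positives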;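 also: higher means stronger loss of beta-gal luminescence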
Large screens that a line does not name were inactive (follow-up assays come after a bar, where shown).

O=C(OCC(=O)N1CCCCCC1)c1ccc([N+](=O)[O-])cc1Cl	none
Cc1ccc(OCC(=O)N2CCN(C(=O)CCC3CCCC3)CC2)cc1	EBI2 antag 81.3 | EBI2 conf 61.5 | EBI2 ag inactive | bGal counter inactive
c1ccc(-c2csc(Nc3nc(N4CCOCC4)nc(N4CCOCC4)n3)n2)cc1	EBI2 antag 50 | EBI2 conf inactive | EBI2 ag inactive | bGal counter inactive
O=C(NCc1ccc2c(c1)OCO2)C1CCN(S(=O)(=O)c2ccc(Br)s2)CC1	EBI2 antag 44 | EBI2 conf inactive | EBI2 ag inactive | bGal counter inactive
CN(C)c1ncccc1-c1nc2ccccc2s1	none
COc1cc2nc(SCc3ccc(Cl)cc3Cl)n(Cc3cccs3)c(=N)c2cc1OC	EBI2 antag 43 | EBI2 conf inactive | EBI2 ag inactive | bGal counter inactive
O=C1CSC(c2ccccc2)N1Cc1ccccn1 (stereo unspecified)	none (no result: SENP8 block-2, SENP7 inh, SENP6 inh, AHR act)
CCCc1cc(C(=O)Nc2cccnc2Cl)no1	none
FC(F)C(F)(F)Oc1cccc(Nc2nccn3c(-c4cccc5cccnc45)cnc23)c1	EBI2 antag 47.4 (no result: SENP8 block-2, SENP7 inh, SENP6 inh, AHR act) | EBI2 conf inactive | EBI2 ag inactive | bGal counter inactive
O=C(N/N=C/c1ccccn1)c1sc2ccccc2c1Cl	EBI2 antag 42 | EBI2 conf inactive | EBI2 ag inactive | bGal counter inactive
Cc1ccccc1CN1CCN(S(=O)(=O)c2cccs2)CC1	none
COc1cc(NC(=O)c2cc([N+](=O)[O-])ccc2N2CCOCC2)ccc1NC(=O)c1ccco1	EBI2 antag 55 | EBI2 conf inactive | EBI2 ag inactive | bGal counter inactive
COc1ccc(CCNC(=O)C23CN(Cc4ccccc4)CC2C(c2ccc([N+](=O)[O-])cc2)=NO3)cc1 (stereo unspecified)	EBI2 antag 60.8 | EBI2 conf inactive | EBI2 ag inactive | bGal counter inactive
Cc1cc(C2=CC(=O)C[C@H](c3ccc(F)cc3)C2)ccc1F	EBI2 antag 48.7 (no result: SENP8 block-2, SENP7 inh, SENP6 inh, AHR act) | EBI2 conf inactive | EBI2 ag inactive | bGal counter inactive
COc1ccc(N2CCN(C(=O)c3cc(=O)c4ccc(C)cc4o3)CC2)cc1	EBI2 antag 50 | EBI2 conf inactive | EBI2 ag inactive | bGal counter inactive
Cc1cccc(OCC(=O)Nc2ccccc2N2CCCCC2)c1	EBI2 antag 53 | EBI2 conf inactive | EBI2 ag inactive | bGal counter inactive
NC(=S)N=Nc1c(O)n(CCCl)c2ccccc12	none
O=C(Cn1cnc2ccccc2c1=O)NCCCN1CCCC1=O	none
O=C(Nc1ccc2ccccc2c1)[C@@H]1C[C@H]1[C@@H](NP(=O)(c1ccccc1)c1ccccc1)c1ccccc1	EBI2 antag 59.2 | EBI2 conf inactive | EBI2 ag inactive | bGal counter inactive
Cc1ccc(N2CCN(c3ccc(C)cc3)C2c2ccncc2)cc1	EBI2 antag 51 | EBI2 conf inactive | EBI2 ag inactive | bGal counter inactive
O=C(Nc1ccccc1)c1nnn(Cc2ccccc2)c1NC(=O)C(F)(F)F	none
CN(CC(=O)O)S(=O)(=O)/C=C/c1ccccc1	none
CC(C)(C)OC(=O)C[C@@H]1C/C=C\C[C@H](CC(=O)N[C@H](CO)Cc2ccccc2)C(=O)N2CCC[C@H]2COC1=O	none
COc1ccc(C2=CC(=O)C[C@H](c3ccc(OC)cc3)C2)cc1	EBI2 antag 53.8 | EBI2 conf inactive | EBI2 ag inactive | bGal counter inactive
CC(C)NC(=O)c1ccc(-n2c(=S)[nH]c3ccccc3c2=O)cc1	none (no result: SENP8 block-1, EBI2 antag)
O=C(c1cc2ccccc2o1)N1CCN(c2ccccc2Cl)CC1	EBI2 antag 86 | EBI2 conf 67 | EBI2 ag inactive | bGal counter inactive
Cc1ccc(S(=O)(=O)N2CCCN(C(=O)c3ccc(-n4nccc4C)cc3)CC2)cc1	EBI2 antag 47 (no result: AHR act) | EBI2 conf inactive | EBI2 ag inactive | bGal counter inactive
O=C(CSc1nnc2ccccn12)Nc1nsc(-c2ccccc2)n1	none
CC(=O)c1cccc(NC(=O)c2ccc(Br)o2)c1	none
O=C(c1cc2cc(Cl)ccc2o1)N1CCCCCC1	EBI2 antag 47 (no result: AHR act) | EBI2 conf inactive | EBI2 ag inactive | bGal counter inactive
CCCOc1cccc(-c2cc(C(=O)N/N=C/c3ccccn3)c3ccccc3n2)c1	EBI2 antag 48 (no result: AHR act) | EBI2 conf 61 | EBI2 ag inactive | bGal counter inactive
Cc1ccc(C)c2[nH]c(=O)c(CN(Cc3ccco3)C(=S)NCC3CCCO3)cc12 (stereo unspecified)	none
Cc1ccc(NC(=O)CSc2nnc(C3CC3)n2CC2CCCO2)cc1C (stereo unspecified)	none
Cc1nn(Cc2ccc(Cl)cc2Cl)c(C)c1NC(=O)c1ccc(COc2cc(Cl)ccc2Cl)o1	EBI2 antag 47 | EBI2 conf inactive | EBI2 ag inactive | bGal counter inactive
CCOC(=O)c1ccc(Nc2ncnc3ccccc23)cc1	none
O=C(c1cc2c(ccc3ccccc32)o1)N1CCN(c2ncc(C(F)(F)F)cc2Cl)CC1	EBI2 antag 91 | EBI2 conf 79 | EBI2 ag inactive | bGal counter inactive
COc1ccc([C@H]2CC(=O)C=C(c3ccc(SC)cc3)C2)cc1OC	none
CCOc1ncccc1C(=O)Nc1ccc(C(=O)Nc2ccc(OC)cc2)cc1	EBI2 antag 57 | EBI2 conf inactive | EBI2 ag inactive | bGal counter inactive
COc1cc(NC(=O)N2CCc3nc(Nc4cc(Cl)cc(Cl)c4)ncc3C2)cc(OC)c1OC	EBI2 antag 47 (no result: SENP8 block-2, SENP7 inh, SENP6 inh, AHR act) | EBI2 conf inactive | EBI2 ag inactive | bGal counter inactive
COc1cc(OC)cc(C(=O)Nc2cccc(NC(=O)c3ccccc3)c2)c1	none
C[C@]12c3[nH]c4cc(-c5ccco5)ccc4c3CCN1C(=O)[C@@H](CC(=O)NCC13CC4CC(CC(C4)C1)C3)C[C@@H]2C(=O)N1CCCCC1	EBI2 antag 44 (no result: SENP8 block-2, SENP6 inh, AHR act) | EBI2 conf inactive | EBI2 ag inactive | bGal counter inactive
CC1CN(CCCCOc2ccc(F)cc2)CC(C)O1 (stereo unspecified)	none
CCCc1ccc(OCc2ccc(C(=O)OC)o2)c(OC)c1	none
CC[C@H]1c2[nH]c3ccccc3c2C[C@@H]2C(=O)N(c3ccc(F)cc3)C(=O)N21	EBI2 antag 49 | EBI2 conf inactive | EBI2 ag inactive | bGal counter inactive
Cc1ccc2nc(-c3cccnc3)cc(C(=O)Nc3ccccc3[N+](=O)[O-])c2c1	EBI2 antag 48 | EBI2 conf 61 | EBI2 ag inactive | bGal counter inactive
COc1ccc([C@H]2CC(=O)C=C(c3ccc4ccn(C)c4c3)C2)cc1	EBI2 antag 72.8 | EBI2 conf inactive | EBI2 ag inactive | bGal counter inactive

Screens (PubChem)
